Experiment [1] can be described thus: qHTS for Inhibitors of the Functional Ribonucleoprotein Complex (vRNP) of Lassa (LASV) Arenavirus: LASV Primary Screen - GLuc reporter signal (AID 1347082; calls by dose curve; tested in HEK293 reporter line; further: nearly all actives have a fitted effect of over 60% in size; further: potency means the concentration at half of the fitted maximal effect; on activity change, negative = inhibition: on the % scale 0 is the no-effect control and ±100 the full control effect). (In qHTS, concentration-response curves come from the screen itself.)
Experiment [2] in a line: qHTS for Inhibitors of the Functional Ribonucleoprotein Complex (vRNP) of Lassa (LASV) Arenavirus: Viability assay - alamar blue signal for LASV Primary Screen (AID 1347083; calls by dose curve; tested in HEK293 reporter line; further: nearly all actives have a fitted effect of over 80% in size; further: potency means the concentration at half of the fitted maximal effect).
Experiment [3] is described as follows: qHTS for Inhibitors of the Functional Ribonucleoprotein Complex (vRNP) of Lymphocytic Choriomeningitis Arenaviruses (LCMV): Viability assay - alamar blue signal for LCMV Primary Screen (AID 1347085; calls by dose curve; tested in HEK293 reporter line; further: nearly all actives have a fitted effect of over 80% in size; further: potency means the concentration at half of the fitted maximal effect).
In experiment [4] the target is Nucleoprotein (Lymphocytic choriomeningitis virus (strain Armstrong)) (UniProt P09992). Briefly: qHTS for Inhibitors of the Functional Ribonucleoprotein Complex (vRNP) of Lymphocytic Choriomeningitis Arenaviruses (LCMV): LCMV Primary Screen - GLuc reporter signal (AID 1347086). Further: nearly all actives have a fitted effect of over 70% in size. Further: potency means the concentration at half of the fitted maximal effect. On activity change, negative = inhibition: on the % scale 0 is the no-effect control and ±100 the full control effect.
Experiment [5] can be described thus: Primary qHTS for Huh7 cytotoxicity: counterscreen for inhibitors of MERS-S pseudotyped particle cell entry (AID 1479147). Particulars: outcome: dose series up to 57.1 µM unless noted.
Experiment [6] can be described thus: Primary qHTS for inhibitors of MERS-S pseudo-typed particle cell entry (AID 1479149). Further: nearly all actives have a fitted effect of over 60% in size. Further: potency means the concentration at half of the fitted maximal effect.
A short description of experiment [7]: Primary qHTS for Vero E6 cytotoxicity: counterscreen for inhibitors of SARS-S pseudo-typed particle cell entry (AID 1479150). Particulars: outcome: dose series up to 57.1 µM unless noted.
Experiment [8] is described as follows: Cytotoxicity counterscreen for inhibitors of SARS-CoV-2 cell entry (AID 1645845). Further: nearly all actives have a fitted effect of over 50% in size. An outline of the steps:
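Counterscreen run in the same HEK293-ACE2 line as the pseudotyped-particle entry assay, without particles. Viability after 48 h at 37 C was read as ATP luminescence, scaled between cell-containing and cell-free wells.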
On the technique in general: The purpose of a counterscreen is to sort out artefacts and off-target activity.

Experiment [9] in a line: Primary qHTS to identify inhibitors of SARS-CoV-2 cell entry (AID 1645846). Further: nearly all actives have a fitted effect of over 45% in size. To be noted: activity change, negative = inhibition: at 57.1 µM (top of the series) unless noted. An outline of the steps: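 Using luciferase-reporting pseudoviruses carrying Wuhan-Hu-1 spike, the screen tracks entry into stably ACE2-expressing cells over 48 hr. Activity is expressed relative to spike particles versus particles lacking any fusion protein.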

Experiment [10] concerns the target Alpha-galactosidase (Coffea arabica) (UniProt Q42656). In words: Counterscreen for Glucocerebrosidase Inhibitors: qHTS Assay for Coffee Bean alpha-Galactosidase at pH 4.5 (AID 957; active means well fitted curve in the direction sought with a large enough effect; an effect the other way counts as inactive or inconclusive;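 further: plate controls were enzyme alone for no effect and no enzyme for full effect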). In short, it runs like this: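 Fluorogenic read-out: 4-methylumbelliferone at Ex 365/Em 440 nm after NaOH/glycine stop (pH 10). Enzyme 2 nM, 4-MU-alpha-galactoside 80 uM, citrate buffer pH 4.5, 20 min RT; normalized to no-enzyme and enzyme controls.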

The target is the same in experiment [11]. In words: Counterscreen for Glucocerebrosidase Inhibitors: qHTS Assay for Coffee Bean alpha-Galactosidase at pH 5.9 (AID 998; active means well fitted curve in the direction sought with a large enough effect; an effect the other way counts as inactive or inconclusive;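 further: plate controls were uninhibited enzyme for no effect and no-enzyme basal signal for full effect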). An outline of the steps: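 Enzyme 2 nM + cpd (0.7 nM–77 uM titration) + 4-MU-alpha-Gal 80 uM, pH 5.9 citrate/Tween-20, RT 20 min, NaOH/glycine stop pH 10, fluor 365/440. Normalized to no-enzyme and full-activity controls; Hill-fit AC50.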

Experiment [12] in a line: Validation screen for inhibitors of Lassa infection (AID 463096). Further: on the % scale 0 is the no-effect control and ±100 the full control effect.
Experiment [13] is described as follows: Inducers of the Endoplasmic Reticulum Stress Response (ERSR) in human glioma: Validation (AID 504836; active means well fitted curve in the direction sought with a large enough effect; an effect the other way counts as inactive or inconclusive; further: 0% is about no effect). An outline of the steps:
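Stably transfected U87-MG glioma cells carrying a GRP78-based luciferase sensor; 16 h compound incubation. Luminescence end-point read 10 min after Bright-Glo addition at room temperature.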

Experiment [14] is described as follows: Confirmatory qHTS to identify inhibitors of SARS-CoV-2 cell entry (AID 1645844). Further: potency means the concentration at half of the fitted maximal effect; nearly all actives have a fitted effect of over 45% in size. In short, it runs like this:
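HEK293-ACE2, overnight seeding; cpd 1 h, 37C/5% CO2; + SARS-CoV-2-S MLV PP (Wuhan-Hu-1, ΔC19); 48 h; Bright-Glo luminescence. Data normalised to S PP and bald PP wells.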

The nature of experiment [15]: VSVG counterscreen qHTS to identify inhibitors of SARS-CoV-2 cell entry (AID 1645847). Further: potency means the concentration at half of the fitted maximal effect; nearly all actives have a fitted effect of over 65% in size. In short, it runs like this: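 Entry of VSV-G pseudotyped particles into human ACE2-expressing HEK293 cells was measured by luciferase luminescence 48 h after infection, with compound added 1 h beforehand.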

Values joined by “and” are separate entries in the source; they are usually repeats but may differ in a detail not shown here. Equal values may be shown once. Records with an inconclusive call do not appear. Active and inactive are the calls of the source. Unless noted, the call rests on the fitted dose curve.

Sequence of Nucleoprotein (Lymphocytic choriomeningitis virus (strain Armstrong)) (P09992 whole entry, looked up): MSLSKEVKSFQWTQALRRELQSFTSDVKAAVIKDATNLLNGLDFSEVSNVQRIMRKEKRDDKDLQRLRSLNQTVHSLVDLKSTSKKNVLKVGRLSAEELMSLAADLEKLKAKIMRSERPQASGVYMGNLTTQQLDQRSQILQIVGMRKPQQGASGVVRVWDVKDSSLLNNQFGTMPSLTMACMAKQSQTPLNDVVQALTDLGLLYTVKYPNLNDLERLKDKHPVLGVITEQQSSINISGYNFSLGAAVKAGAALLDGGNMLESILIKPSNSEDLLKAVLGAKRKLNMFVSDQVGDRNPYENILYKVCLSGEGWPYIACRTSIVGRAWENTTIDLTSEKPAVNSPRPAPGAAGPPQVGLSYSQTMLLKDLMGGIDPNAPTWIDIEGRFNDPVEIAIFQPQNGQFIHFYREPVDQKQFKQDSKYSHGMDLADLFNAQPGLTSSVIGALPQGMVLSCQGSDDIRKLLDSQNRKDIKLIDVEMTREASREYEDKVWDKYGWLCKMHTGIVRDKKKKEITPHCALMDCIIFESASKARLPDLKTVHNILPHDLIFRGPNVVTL
Sequence of Alpha-galactosidase (Coffea arabica) (Q42656 whole entry, looked up): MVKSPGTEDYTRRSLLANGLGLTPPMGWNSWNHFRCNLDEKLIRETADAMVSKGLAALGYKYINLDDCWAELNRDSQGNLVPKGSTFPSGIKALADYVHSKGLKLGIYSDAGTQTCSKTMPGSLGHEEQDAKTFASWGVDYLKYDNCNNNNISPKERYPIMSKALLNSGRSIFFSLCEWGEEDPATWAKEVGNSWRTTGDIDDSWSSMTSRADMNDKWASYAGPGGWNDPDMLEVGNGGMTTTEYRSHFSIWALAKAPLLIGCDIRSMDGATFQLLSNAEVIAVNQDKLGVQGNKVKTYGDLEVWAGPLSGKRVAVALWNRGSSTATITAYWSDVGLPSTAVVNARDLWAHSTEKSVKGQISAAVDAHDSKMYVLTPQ

As for `OC[C@@H]1[C@@H](O)[C@H](O)[C@H]2[C@@H](O)CCN21`, the Potency entry in experiment [1], in [2], in experiment [3] and in experiment [4] was “inactive” each time.

Turning to `N[C@@H](CC(=O)N1CCn2c(nnc2C(F)(F)F)C1)Cc1cc(F)c(F)cc1F`, the Potency result in experiment [1], in experiment [2], in [3], in experiment [4], in experiment [6] and in [8] was “inactive” in each case. The outcome in experiment [5] and in experiment [7] was inactive. The activity change, negative = inhibition in experiment [9] is -27.8%.

For the compound `CCC(=O)NCC[C@@H]1CCc2ccc3c(c21)CCO3`, the Potency result in experiment [1], in [2], in experiment [3], in experiment [4], in experiment [6] and in [8] was “inactive” throughout. For the same compound, the call in [5] and in experiment [7] was inactive. The activity change, negative = inhibition in experiment [9] is -26.7%.

On to `CN(C)CCCN1c2ccccc2CCc2ccccc21`, for which the compound was classed as inactive in experiment [10], in [11], in [5] and in experiment [7]. Also, the Potency result in experiment [1], in experiment [2], in experiment [3], in experiment [4] and in experiment [8] was “inactive” in each case.

Take `CN(C/C=C/c1ccccc1)Cc1cccc2ccccc12`: the Potency entry in experiment [1], in experiment [2], in experiment [3], in experiment [4] and in experiment [8] was “inactive” throughout. Also, the compound was called inactive in experiment [5] and in experiment [7].

As for `OCCCNc1cc(-c2ccnc(Nc3cccc(Cl)c3)n2)ccn1`, the Potency in [1] was 306 nM (active); in experiment [2], 193 nM (active); in [3], 769 nM (active); in experiment [4], 968 nM (active). Moreover, in [9], the activity change, negative = inhibition was -94.2%.

With `Cc1ccc(C(=O)Nc2cccc(C(F)(F)F)c2)cc1Nc1nc(-c2cccnc2)nc2c1cnn2C`, the Potency result in experiment [1], in [2], in experiment [3], in experiment [4] and in [8] was “inactive” throughout.

In the case of `CC(C)C(=O)Oc1ccc(CO)cc1[C@H](CCN(C(C)C)C(C)C)c1ccccc1`, the Potency result in experiment [1], in [2], in experiment [3], in experiment [4] and in experiment [8] was “inactive” each time. Besides, the compound was classed as inactive in [5] and in experiment [7]. Moreover, the Potency in experiment [6] is 14100 nM (active).

With `CCCNS(=O)(=O)Nc1ncnc(OCCOc2ncc(Br)cn2)c1-c1ccc(Br)cc1`, the Potency result in experiment [1], in experiment [2], in [3], in [4], in experiment [6] and in experiment [8] was “inactive” in each case. Also, the result in experiment [5] and in experiment [7] was inactive.

`CC(=O)Nc1cccc(-n2c(=O)n(C3CC3)c(=O)c3c(Nc4ccc(I)cc4F)n(C)c(=O)c(C)c32)c1`: the Potency entry in experiment [1], in [2], in experiment [3], in [4], in [6] and in experiment [8] was “inactive” each time. The outcome in [5] and in experiment [7] was inactive.

`CC1(C)CCC(CN2CCN(c3ccc(C(=O)NS(=O)(=O)c4ccc(NCC5CCOCC5)c([N+](=O)[O-])c4)c(Oc4cnc5[nH]ccc5c4)c3)CC2)=C(c2ccc(Cl)cc2)C1`: the Potency entry in experiment [1], in experiment [2], in experiment [3], in [4], in [6] and in experiment [8] was “inactive” each time. For the same compound, the compound was called inactive in experiment [5] and in experiment [7]. For the same compound, in [9], the activity change, negative = inhibition is -9.23% and -30%.

On to `Nc1cccc2c1C(=O)N(C1CCC(=O)NC1=O)C2=O` (stereo not drawn), for which the Potency result in experiment [1], in [2], in experiment [3], in [4], in experiment [6] and in experiment [8] was “inactive” in each case. In addition, the outcome in [5] and in experiment [7] was inactive. Further, the activity change, negative = inhibition in [9] is -12.7%.

Turning to `CCc1cc2c(cc1N1CCC(N3CCOCC3)CC1)C(C)(C)c1[nH]c3cc(C#N)ccc3c1C2=O`, the Potency result in [1], in experiment [2], in [3], in experiment [4], in [6] and in [8] was “inactive” throughout. In experiment [9], the Potency result was “inactive”. The compound was classed as inactive in experiment [5] and in experiment [7]. In addition, the activity change, negative = inhibition in experiment [9] was -34.9% [at 27.1 µM].

As to `O=C(O)/C=C/c1ccccc1`, the Potency entry in [1], in [2], in experiment [3], in experiment [4], in experiment [6] and in [8] was “inactive” throughout. Moreover, the outcome in experiment [5] and in [7] was “inactive [at 114 µM]” throughout. In experiment [9], the activity change, negative = inhibition is -30.4% [at 114 µM].

As for `COc1ccc(-n2nc(C(N)=O)c3c2C(=O)N(c2ccc(N4CCCCC4=O)cc2)CC3)cc1`, the Potency result in [1], in experiment [2], in [3], in experiment [4], in experiment [6] and in [8] was “inactive” throughout. For the same compound, the Potency result in [9] was “inactive”. The result in experiment [5] and in experiment [7] was inactive.

Consider `CC(=O)[C@H]1CC[C@H]2[C@@H]3CCC4=CC(=O)CC[C@]4(C)[C@H]3CC[C@]12C`, for which the call in experiment [10], in experiment [11], in experiment [13], in experiment [5] and in experiment [7] was inactive. The Potency result in [12], in experiment [1], in [2], in [3] and in experiment [4] was “inactive” each time. Besides, the Potency was 24100 nM (active) in experiment [14] and 17100 nM (active) in experiment [15].

Regarding `CC(=O)O[C@H]1Cc2ccccc2N(C(N)=O)c2ccccc21`, the call in [13], in experiment [5] and in [7] was inactive. In addition, the Potency entry in experiment [1], in experiment [2], in [3], in [4], in [6] and in experiment [8] was “inactive” each time. Moreover, in [9], the activity change, negative = inhibition was -29.9%.

As for `O=C1c2c(O)cccc2[C@@H]([C@@H]2O[C@H](CO)[C@@H](O)[C@H](O)[C@H]2O)c2cc(CO)cc(O)c21`, the Potency entry in experiment [1], in experiment [2], in experiment [3], in [4], in [6] and in experiment [8] was “inactive” each time. In addition, the call in experiment [5] and in experiment [7] was inactive.

The record behind these values is PubChem BioAssay (NCATS).
